Pf growth 96h: Primary qHTS for delayed death inhibitors of the malarial parasite plastid, 96 hour incubation | P. falciparum luciferase reporter growth, 96 h | Potency, µM (titrated, usually from 28.7 µM), most hits filed as inhibitors | hit rate 6.9% among 320,000
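Erythrocytes infected with luciferase-expressing P. falciparum were dispensed at 2% hematocrit and 0.05% parasitemia (final), then incubated with compounds 96 hours at 37 C in 5% CO2. Luminescence after detection reagent addition reported growth.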
LASV entry inh: qHTS for Inhibitors of binding or entry into cells for Lassa Virus; Lassa virus pseudotype entry inhibition, cell reporter; Potency, µM (highest dose often 37.9 µM), hits mostly inhibitors; hit rate 1.2% among 300,000; calls by dose curve; tested in HEK293 cells; further: nearly all actives have a fitted effect of over 50% in size
Marburg entry inh: qHTS for inhibitors of binding or entry into cells for Marburg Virus. Marburg virus pseudotyped entry inhibition, cell reporter. Potency, µM (doses to about 37.8 µM), most hits filed as inhibitors. hit rate 1.8% among 300,000. AID 540276, 2011; calls by dose curve; tested in HEK293 cells
HCV inhibitor: qHTS Assay for Inhibitors of Hepatitis C Virus (HCV); AID 651820, 2012; Potency, µM (top dose mostly 41.8 µM), usual class: inhibitors; hit rate 3.4% among 340,000; Huh7.5.1 HCVcc-Cre infection, luciferase reporter, 44 h
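A cell-based infection assay in which seeded cells (1,000 per well) receive test compound after 4 h, are inoculated with HCVcc-Cre at approximately 0.5 moi, and are incubated 44 h before luminescence detection.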
Pf growth 48h: Primary qHTS for delayed death inhibitors of the malarial parasite plastid, 48 hour incubation | P. falciparum luciferase growth in erythrocytes, 48 h | Potency, µM (series often up to 28.7 µM), usual class: inhibitors | hit rate 5.9% among 310,000
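Erythrocytes infected with P. falciparum carrying an integrated firefly luciferase reporter (2% hematocrit, 0.1% parasitemia final) were exposed to compounds in RPMI 1640 with 0.5% Albumax at 37 C, 5% CO2. Growth inhibition was scored as reduced luminescence.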
HCMV inh: qHTS Assay for inhibitors of the human cytomegalovirus (HCMV); HFF cells, HCMV-luciferase reporter, 72 h; stronger effect = lower value; activity change, negative = inhibition, % at 57.5 µM; hit rate 4.5% among 410,000; in the data active means activity change below about -60%; inconclusive means no clear call, values can overlap the other calls; inactive means above about -39%
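After 16 h attachment at 37C, HFF cells received test compound and HCMV-luciferase (1 PFU/cell); reporter luminescence read 72 h later, data normalized against buffer-only and known inhibitor Salinomycin.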
A number is an active result; 0 = inactive; ? = inconclusive; - = no result shown; [ ] = another dose, or the depositor's remark. Shown are actives, neighbours in structure and some others; about 14% of the full set was active somewhere. Unless noted, the call rests on the fitted dose curve; in most records, active means well fitted inhibition curve with a large enough effect; inconclusive means small, poorly fitted or top-dose-only effect, or another doubt; inactive means no such curve, though single readings can be large or run the other way.

SMILES	Pf growth 96h	LASV entry inh	Marburg entry inh	HCV inhibitor	Pf growth 48h	HCMV inh
O=C(c1ccccc1)c1nn(-c2ccc(Cl)cc2)c(=O)cc1C(F)(F)F	?	11.2µM	8.91µM	6.31µM	?	-104.5
CCN(CC(=O)Nc1ccc(NC(C)=O)cc1)C(=O)/C=C/c1ccc(S(=O)(=O)N2CCCCCC2)cc1	4.65µM	0	0	0	3.29µM	0
CCN(CC)S(=O)(=O)c1ccc(C(=O)NCc2ccc3[nH]c4c(c3c2)CCCC4)cc1	12µM	?	0	?	?	0
COc1cc2c(cc1NC(=O)c1ccc(C(C)(C)C)cc1)CCCC2	?	1.4µM	4.5µM	?	?	-90
O=C(Oc1ccnc2cc(Cl)ccc12)N1CCOCC1	?	0	0	0	?	-76
CCCN(CCC)C(=O)Cn1c(=O)n(CCCCC(=O)NCc2ccco2)c(=O)c2ccccc21	12µM	0	0	0	-	0
O=[N+]([O-])c1cc(S(=O)(=O)N2CCCC2)ccc1N/N=C/c1ccccn1	?	0	?	0	0	0
Cc1ccc(NS(=O)(=O)c2cc3[nH]c(=O)c(=O)[nH]c3cc2C)cc1Cl	-	0	-	-	-	0
O=C(COc1ccc(Br)cc1Br)NC1CCCC1	0	-	-	?	0	-63
CN(Cc1ccccc1)C(=O)c1nc2ccccn2c1CN1CCCC1c1nccs1 (stereo not drawn)	?	0	0	0	6.6µM	0
CCCN(C)C[C@H]1Oc2cc(C#Cc3ccc(F)cc3)ccc2S(=O)(=O)N([C@H](C)CO)C[C@@H]1C	-	-	-	-	-	0
CCCc1nc2ccccc2c(C(=O)OCC(=O)Nc2ccc(S(=O)(=O)N3CCOCC3)cc2)c1CC	-	?	?	8.91µM	14.7µM	0
CCN1C(=O)[C@H]2[C@@H](c3ccc(-c4ccc5c(c4)OCO5)cc3)N3CCC[C@@]3(C(=O)OC)[C@H]2C1=O	0	-	-	0	?	0
C(=CCSc1ccccn1)CSc1ccccn1	-	-	-	-	-	0
Cc1cccc(Cn2c(=O)n(-c3cc(C)cc(C)c3)c(=O)c3oc4ccccc4c32)c1	-	0	-	-	-	0
COc1ccc(CC(=O)N2CCc3cc(OC)c(OC)cc3C2COc2ccc3c(C)cc(=O)oc3c2)cc1OC (stereo not drawn)	-	0	?	-	-	0
Cc1ccc2c(c1)C(=O)N1[C@H]3c4cc(Br)ccc4OC[C@@H]3[C@H](c3ccccc3)[C@]1(C)C(=O)N2	-	-	-	?	-	0
CCOC(=O)C1(Cc2ccccc2Cl)CCN(C(=O)c2cnccn2)CC1	9.3µM	?	0	0	0	0
COc1ccc(CNC(=O)CN(C(=O)CCC(=O)Nc2nccs2)c2ccc(C)cc2)cc1	7.4µM	0	0	0	?	0
O=C(c1ccc(Cl)cc1)N1CCC2CC1c1cc(-c3ccccc3)ccc12 (stereo not drawn)	-	-	-	0[8.37 µM]	-	0
COc1cccc(-c2nnc(NC(=O)c3ccc(Cl)s3)o2)c1	12µM	0	0	?	?	0
COC(=O)Cc1ccc(O)c(N)c1	1.9µM	0	0	?	?	0
CCN(CC)C(=O)C1=C(C)N(Cc2ccc(F)cc2)C(=O)C(CC(=O)NC(c2ccccc2)c2ccccc2)C1 (stereo not drawn)	-	-	-	-	-	0
COc1nc(Cl)cn(-c2ccc(C)cc2)c1=O	0	0	0	0	0	0
CC1CCN(Cc2c(O)ccc3c(=O)c(-c4nc5ccccc5s4)c(N)oc23)CC1	?	0	?	?	0.262µM	0
SMILES	Pf growth 96h	LASV entry inh	Marburg entry inh	HCV inhibitor	Pf growth 48h	HCMV inh
CCCCCc1ccc(-c2ccc(C(=O)Oc3ccc(C(=O)OC)cc3)cc2)nc1	-	?	-	-	-	0
Cc1cc(Nc2ccc(Br)c(C)c2)n2nc(C)nc2n1	10µM	?	0	0	0.26µM	0
Cc1cccc(-n2c(O)c(/C=C3/C(c4ccccc4)=Nc4ccccc43)c(=O)[nH]c2=O)c1	12µM	-	-	?	10µM	?
COc1ccc(CCN(C(=O)C(F)(F)F)C(C(=O)NC2CCCCC2)c2ccc(C)s2)cc1OC (stereo not drawn)	?	?	0	?	4.1µM	0
COc1ccccc1OCCn1c(=O)sc2ccccc21	0	0	0	0	0	0
CN(C)C=NC(=O)c1ccc(N2CCN(c3ncc(C(F)(F)F)cc3Cl)CC2)cc1	0	?	0	0	0	0
CCCCN(CCCC)c1nc(-c2ccncc2)nc2ccccc12	?	-	-	0	?	-70
O=C(c1ccco1)N1CCCC(c2nc3c(nnn3Cc3cccc(Cl)c3)c(=O)[nH]2)C1 (stereo not drawn)	0	0	?	0	?	0
NC(N)=N/N=C/c1ccc(OCc2ccccc2Cl)cc1	0.13µM	?	?	?	0.15µM	0
Cc1ccc2oc(C(=O)Nc3cccc(-c4nc5ccccc5s4)c3)c(C)c2c1	-	0	0	-	-	0
CC(C)(C)C(=O)Nc1nc(-c2ccccc2)ns1	0	?	?	?	0	0
COc1c(CC=C(C)C)c(O)cc2oc(=O)c3c4ccc(O)cc4oc3c12	-	-	-	4µM	-	-
O=[N+]([O-])c1ccc2c(c1)/C(=N\O)c1ccccc1-2	0	0	?	?	0	-85
COC(=O)CC=C[C@H](C)[C@@H](OCc1ccccc1Br)C(C)C	-	?	0	-	-	-
O=C(NCc1nc2cccnc2n1Cc1ccc(F)cc1)c1ccccc1C(F)(F)F	-	0	-	-	-	-61
CCOC(=O)C1CCN(C(=O)CSc2n[nH]c(-c3ccccc3Cl)n2)CC1	-	0	-	-	-	0
CC(C)CC(=O)NC(Nc1ccccc1F)C(Cl)(Cl)Cl (stereo not drawn)	10.4µM	0	0	0	0	0
O=C(NCCCN1CCOCC1)c1cc(-c2ccc(F)cc2)on1	0	0	0	0	0	0
COCCNC(=O)c1ccc2c(c1)N(Cc1cccc(Cl)c1)C(=O)c1ccccc1S2=O (stereo not drawn)	-	0	-	-	-	0
CCOc1ccc(NC(=O)CSc2nnc(-c3ccncc3)n2-c2ccccc2)cc1	-	0	-	-	-	0
CCOC(=O)CNC(=O)C1(/C=C/c2ccccc2)CC(=O)N1c1ccc(OC)cc1 (stereo not drawn)	?	0	?	0	10µM	?
Cc1ccc(OCC(=O)N/N=C/c2ccc([N+](=O)[O-])o2)cc1	?	0	0	?	10µM	?
O=C(c1cccnc1)N(Cc1ccccc1)C(c1ccccc1)c1nc2ccccc2[nH]1 (stereo not drawn)	-	-	-	-	-	0
O=C(N/N=C\c1ccc(Cl)s1)c1ccc(Cn2cccn2)o1	0	?	0	0	0	0
O=C1CN(C(=O)c2cccc(Br)c2)C(c2ccccc2)c2cc(Cl)ccc2N1 (stereo not drawn)	-	?	-	-	-	-63.1
O=C(COC(=O)c1cc(=O)[nH]c2ccccc12)Nc1nc(-c2ccc(F)cc2)cs1	-	-	-	0	-	0
CCN(CC(=O)Nc1ccc2c(c1)OCCO2)C(=O)/C=C/c1cc(Br)ccc1OC	-	-	-	-	-	0
